In PubChem BioAssay (Tox21) one finds Potency data, which are given here for 13 compounds.

The nature of experiment [1]: qHTS assay to identify small molecule antagonists of the thyroid receptor (TR) signaling pathway - cell viability counter screen (AID 743064). Note: nearly all actives have a fitted effect of over 50% in size. Put shortly:
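GH3.TRE-Luc cells, 4 h pre-plating; cpd + T3 1 nM final; 37 °C 23.5 h; CellTiter-Fluor 30 min; fluorescence read.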

The nature of experiment [2]: qHTS assay to identify small molecule antagonists of the thyroid receptor (TR) signaling pathway (AID 743065). Note: series mostly up to about 70 µM; nearly all actives have a fitted effect of over 55% in size. Put shortly: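 GH3.TRE-Luc rat pituitary cells carrying two TR response elements driving luciferase were plated for 4 h, given compound plus 1 nM T3 (final), and incubated 23.5 h at 37 C. ONE-Glo luminescence measured reporter inhibition; CellTiter-Fluor fluorescence tracked cytotoxicity.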

In experiment [3] the test system is thyroid hormone receptor (rat, GH3 cells). In words: qHTS assay to identify small molecule agonists of the thyroid receptor (TR) signaling pathway (AID 743066; calls by dose curve).
In experiment [4] the target is Estrogen receptor (Homo sapiens) (UniProt P03372). In words: qHTS assay to identify small molecule antagonists of the estrogen receptor alpha (ER-alpha) signaling pathway (AID 743069; active = well fitted curve in the direction sought with a large enough effect in the signal ratio in the repeat runs, not every such curve was filed as active; the % refers to the signal ratio). Put shortly:
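A 17beta-estradiol challenge was applied right after compound transfer to ER-alpha-UAS-bla HEK293 cells previously kept in charcoal-stripped serum. Plates stood 18 hr at 37C and 5% CO2; fluorescence was read following 2 hr FRET substrate loading at room temperature.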

A short description of experiment [5]: qHTS assay to identify small molecule antagonists of the estrogen receptor alpha (ER-alpha) signaling pathway - cell viability counter screen (AID 743074; calls by dose curve;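 note: HEK293 cells carrying ER-alpha-UAS-bla reporter stimulated with 17beta-estradiol; nearly all actives have a fitted effect of over 45% in size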).
Experiment [6] addresses Estrogen receptor (Homo sapiens) (UniProt P03372). In words: qHTS assay to identify small molecule agonists of the estrogen receptor alpha (ER-alpha) signaling pathway (AID 743075; calls by dose curve;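 note: HEK293 GripTite cells with ER-alpha and UAS-driven beta-lactamase reporter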).
For experiment [7] the target is unchanged. In words: qHTS assay to identify small molecule agonists of the estrogen receptor alpha (ER-alpha) signaling pathway using the BG1 cell line (AID 743079). Note: nearly all actives have a fitted effect of over 20% in size. Note: potency is the fitted concentration of half-maximal effect.
Experiment [8] is described as follows: qHTS assay to identify small molecule antagonists of the estrogen receptor alpha (ER-alpha) signaling pathway using the BG1 cell line (AID 743080; calls by dose curve;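 note: BG1 cells stimulated with 17beta-estradiol alongside compound; series mostly up to about 70 µM; nearly all actives have a fitted effect of over 25% in size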). Put shortly:
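Endogenous full-length ER-alpha in BG1-Luc-4E2 cells drives a stably integrated 4×ERE luciferase gene; compounds were tested against 17beta-estradiol over 21.5 h, with luminescence and multiplexed viability fluorescence recorded.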

Experiment [9] is described as follows: qHTS assay to identify small molecule antagonists of the estrogen receptor alpha (ER-alpha) signaling pathway using the BG1 cell line - cell viability counter screen (AID 743081).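 Note: compound given together with 17beta-estradiol as the ER stimulus; series mostly up to about 70 µM; nearly all actives have a fitted effect of over 45% in size.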
The target of another experiment is Aromatase (Homo sapiens) (UniProt P11511). Description: qHTS assay to identify aromatase inhibitors (AID 743083). Note: series mostly up to about 70 µM; nearly all actives have a fitted effect of over 55% in size.
Chain of Aromatase (Homo sapiens) (P11511 whole entry, looked up): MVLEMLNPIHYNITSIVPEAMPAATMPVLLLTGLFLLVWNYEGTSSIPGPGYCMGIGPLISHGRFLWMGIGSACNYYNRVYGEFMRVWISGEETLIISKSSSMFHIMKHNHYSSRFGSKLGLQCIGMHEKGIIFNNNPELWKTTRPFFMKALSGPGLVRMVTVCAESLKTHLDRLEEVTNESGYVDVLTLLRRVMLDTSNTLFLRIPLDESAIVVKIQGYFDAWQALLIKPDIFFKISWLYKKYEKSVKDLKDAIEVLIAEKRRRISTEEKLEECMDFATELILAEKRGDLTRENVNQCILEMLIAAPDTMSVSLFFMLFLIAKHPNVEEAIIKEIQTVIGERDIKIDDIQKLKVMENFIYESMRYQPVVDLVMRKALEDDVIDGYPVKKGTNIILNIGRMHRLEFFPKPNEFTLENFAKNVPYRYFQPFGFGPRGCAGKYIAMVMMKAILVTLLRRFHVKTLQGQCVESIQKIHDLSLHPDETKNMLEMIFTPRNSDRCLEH
Experiment [10] is described as follows: qHTS assay to identify aromatase inhibitors - cell viability counter screen (AID 743084).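 Note: cells stimulated with testosterone during compound exposure; nearly all actives have a fitted effect of over 55% in size.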
For experiment [11], the target named is Aryl hydrocarbon receptor (Homo sapiens) (UniProt P35869). In words: qHTS assay to identify small molecule that activate the aryl hydrocarbon receptor (AhR) signaling pathway (AID 743085).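 For activation: HG2L7.5c1 human HepG2 liver cells with stably integrated DRE-driven firefly reporter; series mostly up to about 70 µM.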 Note: nearly all actives have a fitted effect of over 15% in size. Note: potency is the fitted concentration of half-maximal effect. Summed up:
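Luminescence read-out: ONE-Glo reagent, 30 min at room temperature, in HG2L7.5c1 HepG2 reporter cells treated 24 h at 37C. Viability was measured beforehand by CellTiter-Fluor fluorescence after 30 min at 37C.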

Experiment [12] is described as follows: qHTS assay to identify small molecule that activate the aryl hydrocarbon receptor (AhR) signaling pathway - cell viability counter screen (AID 743086).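 Note: HepG2 liver cells carrying the AhR DRE luciferase reporter; series mostly up to about 70 µM; nearly all actives have a fitted effect of over 45% in size.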 Summed up:
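HepG2-AhR-luc (HG2L7.5c1) cells, 4000/well, were preincubated 5 h at 37C, exposed to compound in qHTS format for 24 hr at 37C, then given CellTiter-Fluor for 30 min; viability was read as fluorescence in the reporter wells.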

Experiment [13] has as its target Peroxisome proliferator-activated receptor gamma (Homo sapiens) (UniProt P37231). In words: qHTS assay to identify small molecule agonists of the peroxisome proliferator-activated receptor gamma (PPARg) signaling pathway (AID 743094; active = well fitted activation curve with a large enough effect in the signal ratio in the repeat runs, not every such curve was filed as active; the % refers to the signal ratio). Summed up:
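Cell-based bla reporter, HEK293H background, PPARg-driven UAS. Pre-incubation 5 h, 37C, 5% CO2. Compound 17 h, 37C. Substrate 1 h RT; fluorescence.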

Results filed as inconclusive are left out. The source holds several records for some structures; these can differ, active in one and inactive in another. The source made the active and inactive calls. Unless noted, calls come from the whole dose curve; as a rule, active = well fitted curve in the direction sought with a large enough effect in the repeat runs; inconclusive = weak or mixed curves; inactive = no such curve, though single readings can be large; an effect the other way counts as inactive or inconclusive. Positions of bridges follow the written chain, without caps; N, C: chain ends. Non-standard residues stand in square brackets, D forms with d. Residues, ends and D or L forms follow the SMILES beside them. *: point of attachment. X1 = CC[C@@H](C)[C@@H](N)C1=N[C@H](C(=O)*)CS1; d(aIle) = CC[C@H](C)[C@@H](N)C(=O)O; dOrn = NCCC[C@@H](N)C(=O)O

Chain of Estrogen receptor (Homo sapiens) (P03372 whole entry, looked up): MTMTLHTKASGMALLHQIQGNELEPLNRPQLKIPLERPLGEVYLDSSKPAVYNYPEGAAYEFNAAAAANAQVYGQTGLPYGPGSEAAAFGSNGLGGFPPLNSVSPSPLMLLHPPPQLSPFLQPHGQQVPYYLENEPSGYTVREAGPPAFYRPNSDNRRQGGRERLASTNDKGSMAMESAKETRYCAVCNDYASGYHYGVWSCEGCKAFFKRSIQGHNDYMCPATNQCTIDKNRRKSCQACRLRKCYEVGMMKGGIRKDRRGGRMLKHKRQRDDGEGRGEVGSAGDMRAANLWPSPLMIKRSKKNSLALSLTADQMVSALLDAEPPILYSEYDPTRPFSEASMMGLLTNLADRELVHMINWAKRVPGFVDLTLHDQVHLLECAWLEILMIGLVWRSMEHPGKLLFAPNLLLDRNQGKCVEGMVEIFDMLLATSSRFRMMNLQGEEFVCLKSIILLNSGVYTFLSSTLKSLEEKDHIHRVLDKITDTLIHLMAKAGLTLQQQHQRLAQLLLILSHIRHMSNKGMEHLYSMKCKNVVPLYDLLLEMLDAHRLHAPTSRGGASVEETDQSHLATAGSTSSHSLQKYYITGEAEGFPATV
Chain of Aryl hydrocarbon receptor (Homo sapiens) (P35869 whole entry, looked up): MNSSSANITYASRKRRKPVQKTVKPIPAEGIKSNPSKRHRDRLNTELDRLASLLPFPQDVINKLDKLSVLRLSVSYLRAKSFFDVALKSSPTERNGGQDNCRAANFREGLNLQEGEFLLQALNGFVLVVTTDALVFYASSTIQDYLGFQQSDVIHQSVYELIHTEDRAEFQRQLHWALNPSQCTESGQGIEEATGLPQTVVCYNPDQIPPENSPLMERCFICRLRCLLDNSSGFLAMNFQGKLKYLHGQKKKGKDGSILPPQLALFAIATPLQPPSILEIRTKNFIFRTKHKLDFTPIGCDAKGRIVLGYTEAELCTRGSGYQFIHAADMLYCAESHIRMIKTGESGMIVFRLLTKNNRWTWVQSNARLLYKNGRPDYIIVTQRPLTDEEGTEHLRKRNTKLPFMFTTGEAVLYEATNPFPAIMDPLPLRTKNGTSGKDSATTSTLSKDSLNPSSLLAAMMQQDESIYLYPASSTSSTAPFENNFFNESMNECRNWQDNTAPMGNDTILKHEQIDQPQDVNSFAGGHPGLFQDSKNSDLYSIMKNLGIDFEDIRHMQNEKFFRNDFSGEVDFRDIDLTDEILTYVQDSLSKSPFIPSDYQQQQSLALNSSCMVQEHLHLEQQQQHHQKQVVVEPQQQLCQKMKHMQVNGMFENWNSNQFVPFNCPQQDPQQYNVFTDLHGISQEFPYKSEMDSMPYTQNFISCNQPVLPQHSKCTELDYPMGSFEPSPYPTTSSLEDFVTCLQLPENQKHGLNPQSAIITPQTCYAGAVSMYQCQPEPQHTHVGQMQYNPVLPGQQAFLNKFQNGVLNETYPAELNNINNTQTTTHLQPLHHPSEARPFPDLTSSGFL
Chain of Peroxisome proliferator-activated receptor gamma (Homo sapiens) (P37231 whole entry, looked up): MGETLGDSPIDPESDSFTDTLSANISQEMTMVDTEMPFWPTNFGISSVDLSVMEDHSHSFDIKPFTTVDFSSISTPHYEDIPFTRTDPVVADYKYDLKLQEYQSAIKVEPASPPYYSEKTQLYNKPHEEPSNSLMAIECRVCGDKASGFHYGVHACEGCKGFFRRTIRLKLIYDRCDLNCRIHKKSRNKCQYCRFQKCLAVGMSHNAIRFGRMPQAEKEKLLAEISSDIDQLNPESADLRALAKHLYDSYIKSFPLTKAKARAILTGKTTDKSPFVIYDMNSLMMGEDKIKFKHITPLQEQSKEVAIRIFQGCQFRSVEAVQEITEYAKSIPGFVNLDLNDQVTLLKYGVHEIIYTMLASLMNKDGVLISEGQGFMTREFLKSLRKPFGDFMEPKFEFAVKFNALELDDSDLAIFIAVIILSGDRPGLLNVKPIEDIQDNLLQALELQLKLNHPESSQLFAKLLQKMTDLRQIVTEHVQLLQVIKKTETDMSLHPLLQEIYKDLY

With `CCN(CC)CCOC[C@H]1O[C@@H](O)[C@H](OCCN(CC)CC)[C@@H](O)[C@@H]1O`, the Potency entry in experiment [1], in experiment [2], in experiment [3], in experiment [4], in [5] and in experiment [6] was “inactive” each time. For the same compound, the Potency entry (in experiment [7]; in experiment [8]; in experiment [9]; in the experiment with Aromatase (Homo sapiens); in experiment [10]; in experiment [11]) was “inactive” throughout. In addition, the Potency entry in [12] and in [13] was “inactive” each time.
As for `O=C1c2ccccc2CN2C(=O)c3ccccc3CN12`, the Potency entry in [1], in [2], in [3], in experiment [4], in [5] and in [6] was “inactive” each time. Further, the Potency result (in experiment [7]; in [8]; in experiment [9]; with Aromatase (Homo sapiens); in [10]; in experiment [11]) was “inactive” each time. Besides, the Potency result in experiment [12] and in [13] was “inactive” throughout.
For the compound `NCCCC[C@H](NC(=O)[C@@H]1CCCN1C(=O)[C@@H]1CSSC[C@H](N)C(=O)N[C@@H](Cc2ccc(O)cc2)C(=O)N[C@@H](Cc2ccccc2)C(=O)N[C@@H](CCC(N)=O)C(=O)N[C@@H](CC(N)=O)C(=O)N1)C(=O)NCC(N)=O`, the Potency entry in [1], in experiment [2], in [3], in experiment [4], in experiment [5] and in [6] was “inactive” each time. Also, the Potency result (in [7]; in experiment [8]; in experiment [9]; in the experiment with Aromatase (Homo sapiens); in experiment [10]; in experiment [11]) was “inactive” throughout. Besides, the Potency entry in experiment [12] and in experiment [13] was “inactive” in each case.
For the compound `CC[C@H]1OC(=O)C[C@@H](O)[C@H](C)[C@@H](O[C@@H]2O[C@H](C)[C@@H](O)[C@H](N(C)C)[C@H]2O)[C@@H](CCN2C[C@H](C)C[C@H](C)C2)C[C@@H](C)C(=O)/C=C/C(C)=C/[C@@H]1CO[C@@H]1O[C@H](C)[C@@H](O)[C@@H](OC)[C@H]1OC`, the Potency result in [1], in experiment [2], in experiment [3], in experiment [4], in experiment [5] and in experiment [6] was “inactive” in each case. Further, the Potency entry (in [7]; in experiment [8]; in experiment [9]; in the experiment with Aromatase (Homo sapiens); in [10]; in experiment [11]) was “inactive” throughout. Further, the Potency entry in [12] and in experiment [13] was “inactive” each time.
In the case of `Cc1c(O)c(=O)ccn1C`, the Potency entry in [1], in experiment [2], in experiment [3], in experiment [4], in experiment [5] and in experiment [6] was “inactive” in each case. Moreover, the Potency entry (in experiment [7]; in [8]; in experiment [9]; in the experiment with Aromatase (Homo sapiens); in experiment [10]; in experiment [11]) was “inactive” throughout. Further, the Potency result in experiment [12] and in experiment [13] was “inactive” each time.
On to `COC(=O)[C@H]1[C@H]2C[C@H]3c4[nH]c5ccccc5c4CCN3C[C@H]2CC[C@@H]1O`, for which the Potency result in experiment [1], in experiment [2], in [3], in experiment [4], in experiment [5] and in experiment [6] was “inactive” throughout. In addition, the Potency result (in [7]; in experiment [8]; in experiment [9]; with Aromatase (Homo sapiens); in experiment [10]; in [12]) was “inactive” each time. The Potency result in experiment [13] was “inactive”. The Potency in experiment [11] was 18.8 µM (active).
For the compound `CC[C@@H](C)[C@@H](N)C1=N[C@H](C(=O)N[C@@H](CC(C)C)C(=O)N[C@@H](CCC(=O)O)C(=O)N[C@@H](C(=O)N[C@@H]2CCCCNC(=O)[C@@H](CC(N)=O)NC(=O)[C@@H](CC(=O)O)NC(=O)[C@@H](Cc3cnc[nH]3)NC(=O)[C@@H](Cc3ccccc3)NC(=O)[C@@H]([C@H](C)CC)NC(=O)[C@@H](CCCN)NC2=O)[C@@H](C)CC)CS1` (X1-LE[d(aIle)][dK][dOrn][dI][dF][dH][dD][dN]; lactam 4-C), the Potency result in experiment [1], in experiment [2], in experiment [3], in [4], in experiment [5] and in experiment [6] was “inactive” each time. For the same compound, the Potency entry (in experiment [8]; in experiment [9]; with Aromatase (Homo sapiens); in experiment [10]; in experiment [11]; in experiment [12]) was “inactive” each time. Also, the Potency entry in experiment [13] is “inactive”. Moreover, the Potency in experiment [7] was 4.03 µM (active) and inactive.
For `OCC1(CO)COC(C(Cl)(Cl)Cl)OC1`, the Potency entry in [1], in experiment [2], in experiment [3], in experiment [4], in experiment [5] and in experiment [6] was “inactive” each time. In addition, the Potency entry (in experiment [7]; in experiment [8]; in experiment [9]; with Aromatase (Homo sapiens); in [10]; in experiment [11]) was “inactive” throughout. The Potency entry in [12] and in experiment [13] was “inactive” throughout.
Consider `C/C(=C\C(=O)OCCCCCCCCC(=O)O)C[C@@H]1OC[C@H](C[C@@H]2O[C@H]2[C@@H](C)[C@H](C)O)[C@@H](O)[C@H]1O`, for which the Potency result in [1], in experiment [2], in experiment [3], in experiment [4], in [5] and in [6] was “inactive” throughout. Moreover, the Potency entry (in experiment [7]; in experiment [8]; in experiment [9]; in the experiment with Aromatase (Homo sapiens); in experiment [10]; in experiment [11]) was “inactive” in each case. The Potency entry in experiment [12] and in experiment [13] was “inactive” in each case.
For `NC[C@@H]1CC[C@@H](N)[C@@H](O[C@H]2[C@H](O)[C@@H](O[C@H]3O[C@H](CO)[C@@H](O)[C@H](N)[C@H]3O)[C@H](N)C[C@@H]2N)O1`, the Potency result in experiment [1], in experiment [2], in experiment [3], in experiment [4], in experiment [5] and in [6] was “inactive” throughout. Moreover, the Potency result (in experiment [8]; in experiment [9]; with Aromatase (Homo sapiens); in [10]; in experiment [11]; in experiment [12]) was “inactive” each time. Further, the Potency result in experiment [13] was “inactive”. For the same compound, the Potency in experiment [7] is 11.9 µM (active).
Consider `OCl`, for which the Potency result in experiment [1], in [2], in experiment [3], in experiment [4], in experiment [5] and in experiment [6] was “inactive” each time. For the same compound, the Potency entry (in experiment [7]; in [8]; in experiment [9]; with Aromatase (Homo sapiens); in experiment [10]; in experiment [11]) was “inactive” in each case. The Potency entry in experiment [12] and in [13] was “inactive” each time.
On to `O=P(O)(O)C(O)(Cn1ccnc1)P(=O)(O)O`, for which the Potency entry in experiment [1], in experiment [2], in [3], in experiment [4], in [5] and in experiment [6] was “inactive” throughout. The Potency result (in [7]; in experiment [8]; in [9]; with Aromatase (Homo sapiens); in [10]; in experiment [11]) was “inactive” in each case. Also, the Potency result in [12] and in [13] was “inactive” in each case.
`CC12CCC(C[N+](C)(CCC[N+](C)(C)C)C1)C2(C)C` (configuration not stated): the Potency result in [1], in experiment [2], in experiment [3], in experiment [4], in experiment [5] and in [6] was “inactive” throughout. Further, the Potency entry (in [7]; in [8]; in experiment [9]; with Aromatase (Homo sapiens); in experiment [10]; in experiment [11]) was “inactive” each time. In addition, the Potency result in [12] and in experiment [13] was “inactive” each time.
